# TAG inh = reduces triacylglycerol accumulation in H9c2 cells. AID 651582. Nile Red lipid (TAG) fluorescence; cells loaded with 200 µM oleic acid. inhibition, % at 12.5 µM. hit rate 0.66% among 230,000;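 active = pattern-corrected inhibition of lipid staining of at least 50% with the nuclear-stain viability signal not falling by more than 50%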;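 also: 0% = DMSO wells and 100% = triacsin C control wells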
# iPSC survival up = increases survival of single human iPS cells; AID 602274; survival enhancement, % at 20 µM; hiPSC single-cell survival, ATPlite luminescence; 100% = ROCK inhibitor wells, 0% = DMSO; hit rate 0.044% among 360,000; in the data active = survival enhancement above about 18%;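 also: cells exposed to compounds for 16 hours before the ATP read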
# beta cell repl = induces beta-cell replication in MIN6 cells; MIN6 cells proliferation, ATPlite luminescence, 48 h; cells starved in 0.2% serum; 100% = growth in 10% serum; proliferation, % at 10 µM; hit rate 0.29% among 330,000; AID 2380;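 active = compounds whose signal lies at least 3.5 SD above the mean of all wells on their plate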;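 also: 0% = DMSO-treated cells in low-serum medium and 100% = 10% serum control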
# H9c2 TAG conf = confirmation of triacylglycerol accumulation inhibitors; shares compounds with TAG inh; H9c2 lipid accumulation, Nile Red fluorescence; cells loaded with 200 µM oleic acid; inhibition, % at 12.5 µM; hit rate 71% among 990; AID 651629;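 active = mean inhibition across replicates of 40% or more; inactive = mean inhibition below 40%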;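 also: plate controls were DMSO only wells for no effect and Triacsin C treated wells for full effect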
# Starred values were filed as active, the others as inactive; x = not tested or not shown. This is a sample that favours compounds with a hit; in the whole collection about 0.71% have one here.
SMILES,TAG inh,iPSC survival up,beta cell repl,others
CC(C)(OOC1(c2ccccc2)NC(=O)c2ccccc21)c1ccccc1 (centres undefined),x,0,x,
O=S1(=O)NCC2(CC2)CN1Cc1ccccc1,x,0,x,
O=C(NCC1=C(c2cccc3ccccc23)C[C@@H]2CC[C@H]1N2Cc1ccco1)c1ccc([N+](=O)[O-])cc1,15,-2,x,
Cc1[nH]c2ccccc2c1CCNCc1cccnc1,x,0,3,
CC1CCN(C(CC(=O)c2ccccc2)C(=O)c2ccccc2)CC1 (centres undefined),-5,0,x,
COc1ccc2[nH]c(C)c(CCNCc3cn(C)c4ccccc34)c2c1,56*,0,-7,H9c2 TAG conf=46*
C[C@@H]1CN([C@@H](C)CO)C(=O)CCCn2nncc2CO[C@H]1CN(C)C(=O)Oc1ccccc1,3,-3,x,
CCOC(=O)C1(c2ccccc2)CCN(CCC(=O)Nc2cccc(Br)c2)CC1,0,0,-7,
COC(=O)C1=C(c2ccc(OCc3ccccc3)cc2)C[C@@H]2CC[C@H]1N2C(=O)NCc1ccccc1,-13,-3,-7,
COc1ccc(C(c2nnnn2-c2ccc3c(c2)OCCO3)N2CCC3(CC2)C(=O)NCN3c2ccccc2)cc1 (centres undefined),x,0,x,
COC(=O)C1=C(c2ccc(OCc3ccccc3)cc2)C[C@@H]2CC[C@H]1N2C(=O)NCc1ccc(C(C)(C)C)cc1,70*,0,x,H9c2 TAG conf=75*
COc1ccc(C(CC(=O)c2ccc3c(c2)OCO3)c2c(O)c3ccccc3oc2=O)cc1OC (centres undefined),-6,7,x,
CCCCCCC(C)(C)c1ccc([C@@H]2C[C@H](O)CC[C@H]2CCCO)c(O)c1,106*,6,-8,H9c2 TAG conf=116*
